# This is part of a sample that, as a whole, favours compounds with a hit. Of some 83,000 tested, about 20% had one in any assay.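 A percent growth of 40 corresponds to 60% growth inhibition; 0 means no net growth; -100 means all cells died. Active threshold: below 10.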 Values without a mark were called inactive. Active and inactive are the calls of the source.
# Tests used:
# Assay in all cases: NCI-60 one-dose screen, 48 h (100 = growth as untreated, 0 = no growth, -100 = all killed)
# Conditions in all cases: 10 µM
# SK-MEL-2 melanoma = system: SK-MEL-2 melanoma
# EKVX NSCLC = system: EKVX NSCLC
# SN12C renal = system: SN12C renal
# UO-31 renal = system: UO-31 renal
# TK-10 renal = system: TK-10 renal
# ACHN renal = system: ACHN renal
# CAKI-1 renal = system: CAKI-1 renal
# A498 renal = system: A498 renal
# CCRF-CEM leukemia = system: CCRF-CEM leukemia
# MOLT-4 leukemia = system: MOLT-4 leukemia
Structure (SMILES),growth (SK-MEL-2 melanoma),growth (EKVX NSCLC),growth (SN12C renal),growth (UO-31 renal),growth (TK-10 renal),growth (ACHN renal),growth (CAKI-1 renal),growth (A498 renal),growth (CCRF-CEM leukemia),growth (MOLT-4 leukemia)
N#Cc1ccc(-c2nn(-c3ccc(C(=O)O)cc3)cc2CNc2ccc(Oc3ccccc3)cc2)cc1,55.6%,75%,34.1%,66.5%,77.1%,47.3%,59.7%,73%,19.3%,19.9%
Cc1noc2c(Cc3ccccc3)nn(CC(=O)N/N=C/c3ccc(Cl)cc3)c(=O)c12,94.3%,72.9%,7.85% (active),-40.5% (active),4.87% (active),-16.5% (active),38.5%,-58.1% (active),97.3%,102%
CC(=O)c1cc(C(=O)c2ccc3c(c2)NC(=O)CO3)n2ccc3ccccc3c12,107%,75%,86.1%,59%,78.2%,50%,55.4%,97.3%,82.9%,66.8%
CCOc1ccc(Nc2nc3ccccc3nc2Nc2ccc(OCC)cc2)cc1,89%,46.6%,54.7%,54.9%,72%,52.9%,51.4%,69.1%,23.7%,9.99% (active)
CCOC(=O)C(Cc1ccccc1)N1C(=O)/C(=C/N2N=C(c3ccc(OC)cc3)CC2c2ccc3ccccc3c2)SC1=S (stereo not given),-64.1% (active),-7.27% (active),8.88% (active),16.2%,24.8%,23.2%,24.8%,-13.3% (active),5.96% (active),4.16% (active)
Cc1ccn2c(C(=O)c3ccccc3)cc(-c3cc(-c4ccc(N(C)C)cc4)c(C#N)c(N)n3)c2c1,80.9%,88.6%,61.9%,65.4%,85.7%,31.2%,52.7%,111%,96.5%,82.9%
COc1ccc(-c2ccc(/C=N/NC(=O)c3[nH]c4ccc(Br)cc4c3-c3ccccc3)o2)cc1,34.3%,60.1%,35%,43.9%,88.4%,30.9%,28.4%,73.9%,10.5%,20.9%
COc1ccc(-c2ccc(/C=N/NC(=O)c3[nH]c4ccc(Br)cc4c3-c3ccccc3)s2)cc1,106%,110%,74.9%,86.4%,127%,106%,94.8%,131%,88%,87.6%
O=C(Nc1nc2ccc([N+](=O)[O-])cc2s1)Nc1ccccc1I,-21.6% (active),-8.48% (active),1.18% (active),0.855% (active),10.8%,-0.408% (active),-19.5% (active),-8.67% (active),3.88% (active),1.39% (active)
COc1cc2c3c(n(CCCn4ccnc4)c(=O)c2cc1OC)-c1nc2c(cc1C3=O)OCO2,123%,91.6%,19.7%,26.5%,110%,3.67% (active),10.2%,118%,18.5%,20.9%
Cc1cccc(NC(=O)CSc2nc3ccc(F)cc3c(=O)n2-c2ccc(Cl)cc2)c1C,73.1%,75%,64.1%,39.6%,108%,37.8%,-21.6% (active),108%,94.4%,81.3%
O=C(NO)c1ccc(Cn2ccc3c(NCc4ccccc4)ncnc32)cc1,-2.65% (active),21.4%,13.9%,4.26% (active),-7.3% (active),0.241% (active),2.72% (active),-20.1% (active),8.45% (active),3.81% (active)
CCCn1c(=O)c2[nH]c(-c3ccc(OCc4nc5ccc(F)cc5[nH]4)cc3)nc2n(CCC)c1=O,28.6%,34.4%,-20.1% (active),-78.7% (active),-3.59% (active),-56.6% (active),6.55% (active),-85.8% (active),44%,24.7%
O=C(c1ccc(Cl)cc1)C1[C@H](c2ccc(Br)cc2)[C@@H](c2ccccc2)NC12C(=O)Nc1ccccc12 (stereo not given in full),-62.7% (active),4.42% (active),-78.1% (active),2.46% (active),14.5%,-5.73% (active),0.681% (active),-23.5% (active),-0.656% (active),-22.7% (active)
COc1ccc(/C(C)=N/N=C2C(=O)N(C)c3ccc(Br)cc32)cc1S(N)(=O)=O,81.7%,56.7%,68.7%,65.1%,105%,69.3%,41%,99.6%,89.1%,84.6%
